Records with an inconclusive call do not appear. The source made the active and inactive calls. How the source made its calls: active means hit-call score of the fitted dose curve at least 0.9, where 1 is the maximum; inconclusive means response in the unintended direction; inactive means score below 0.9.

Chain of Oxysterols receptor LXR-alpha (Homo sapiens) (Q13133 whole entry, looked up): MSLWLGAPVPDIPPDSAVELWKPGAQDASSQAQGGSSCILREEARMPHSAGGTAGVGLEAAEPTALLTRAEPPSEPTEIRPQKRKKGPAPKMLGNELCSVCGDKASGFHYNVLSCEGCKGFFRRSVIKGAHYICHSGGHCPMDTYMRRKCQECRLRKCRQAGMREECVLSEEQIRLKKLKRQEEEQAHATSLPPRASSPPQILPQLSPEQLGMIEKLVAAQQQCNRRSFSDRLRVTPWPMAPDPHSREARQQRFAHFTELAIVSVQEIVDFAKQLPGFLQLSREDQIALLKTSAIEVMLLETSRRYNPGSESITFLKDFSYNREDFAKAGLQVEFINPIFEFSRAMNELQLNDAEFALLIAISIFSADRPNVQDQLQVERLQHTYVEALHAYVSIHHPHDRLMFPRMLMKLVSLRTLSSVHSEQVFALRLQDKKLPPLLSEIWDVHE

The assay concerns the target Oxysterols receptor LXR-alpha (Homo sapiens) (UniProt Q13133). The experiment in a line: ATG_LXRa_TRANS: Attagene TRANS-FACTORIAL HepG2 Assay for human Liver X Receptor alpha (LXRa) (AID 2282980). The note with it: HepG2 Attagene TRANS reporter, LXRa transactivation. The method, then: ATG_TRANS is a cell-based, multiplexed-readout assay that uses HepG2, a human liver cell line, with measurements taken at 24 hours after chemical dosing in a 24-well plate.ATG_LXRa_TRANS is one of 30 assay component(s) measured or calculated from the ATG_TRANS assay. It is designed to make measurements of mRNA induction, a form of inducible reporter, as detected with fluorescence intensity signals by Reverse transcription polymerase chain reaction (RT-PCR) and Capillary electrophoresis technology.Data from the assay component ATG_LXRa_TRANS was analyzed into 1 assay endpoint. This assay endpoint, ATG_LXRa_TRANS, was analyzed in the positive analysis fitting direction relative to DMSO as the negative control and baseline of activity. Using a type of inducible reporter, measures of mRNA for gain-of-signal activity can be used to understand the reporter gene at the transcription factor-level as they relate to the gene NR1H3. Furthermore, this assay endpoint can be referred to as a primary readout, because this assay has produced multiple assay endpoints where this one serves a reporter gene function. To generalize the intended target to other relatable targets, this assay endpoint is annotated to the nuclear receptor intended target family, where the subfamily is non-steroidal.
Human liver HepG2 cells are transiently transfected with multiple reporter transcription units (MRTUs) in 6-well plates using FuGene 6 reagent (Roche; 3 ml FuGene/1 mg DNA). The MRTU constructs are regulated by a cis-regulating element (promoter). […] A major difference between the CIS and TRANS system is that in CIS activities of endogenous TFs are measured, whereas the TRANS assay evaluates changes in activities of exogenous, chimeric NR-Gal4 proteins. […] At the end of 24 hour incubation, total RNA was isolated using TriZol reagent (Invitrogen). The isolated RNA is then reverse-transcribed using oligo(dT) primer and Mo-MLV reverse transcriptase (Invitrogen) with DNAse I (Ambion) treatment for 30 min. The one-tenth of the produced cDNA was amplified by PCR using Taq DNA polymerase (Invitrogen) and two reporter sequence-specific primers. The PCR products were fluorescently labeled by primer extension with 6-arboxyfluorescein (6-FAM) 5'-labeled reporter sequence-specific primer (2 min at 95 C, 20 s at 68 C and 10 min at 72 C) and these products were digested with 5U of HpaI (New England Biolabs) for 2h at 37 C. The fragments were purified using Qiaquick PCR columns (Qiagen), analyzed on an ABI 3130xL genetic analyzer (Applied Biosystems) with peak positions identified by using a set of X-rhodamine (ROX)-labeled MapMarker1000 molecular weight standards (BioVentures). The raw capillary electrophoresis data was processed using Attagraph software (Attagene).
In the case of `c1ccc2sc(SNC3CCCCC3)nc2c1`, the call was inactive.

On to `CCCSP(=S)(OCC)Oc1ccc(Cl)cc1Cl` (stereo not given), for which the compound was called inactive.

Take `Cc1cc(Cl)ccc1OCCCC(=O)O`: the compound was classed as inactive.

On to `CC(C)(c1ccccc1)c1cc(-n2nc3ccccc3n2)c(O)c(C(C)(C)c2ccccc2)c1`, for which the result was inactive.

For `O=CCCl`, the call was inactive.

In the case of `O=C(O)CC(O)(CC(=O)O)C(=O)O`, the outcome was inactive.

Turning to `CN(C)c1ccc(N=O)cc1`, the call was inactive.

For `CCN(N=O)C(N)=O`, the call was inactive.

As to `c1ccc(-c2cccc(-c3ccccc3)c2)cc1`, the call was inactive.

For the compound `CC(C=O)Cc1ccc2c(c1)OCO2` (stereo not given), the result was inactive.

`CCCCOC(C)=O`: the compound was called inactive.

Turning to `O=[N+]([O-])c1cc([As](=O)(O)O)ccc1O`, the call was inactive.

`O=C(CCl)Nc1ccccc1`: the result was inactive.

On to `CC(O)(CS(=O)(=O)c1ccc(F)cc1)C(=O)Nc1ccc(C#N)c(C(F)(F)F)c1` (stereo not given), for which the compound was called inactive.

Consider `NC(=O)CCl`, for which the compound was called inactive.

On to `ClCc1ccccc1CCl`, for which the result was inactive.

For the compound `Brc1ccc(Oc2c(Br)cc(Br)cc2Br)c(Br)c1`, the outcome was inactive.

Consider `CCOCn1c(-c2ccc(Cl)cc2)c(C#N)c(Br)c1C(F)(F)F`, for which the compound was called inactive.

For `CNC(=O)N(C)c1nc2ccccc2s1`, the outcome was inactive.

Take `CC(C)O.CC(C)O.OCCN(CCO)CCO.OCCN(CCO)CCO.[Ti]`: the outcome was inactive.

`CCCCN(CCCC)C(=S)[S-].CCCCN(CCCC)C(=S)[S-].[Ni+2]`: the outcome was inactive.

On to `Brc1ccc(Br)cc1`, for which the result was inactive.

Turning to `COCC(=O)N(c1c(C)cccc1C)[C@H](C)C(=O)OC`, the outcome was inactive.

As to `Nc1nc(=S)[nH][nH]1`, the call was inactive.

For the compound `O=C(O)COc1ccc(Cl)cc1`, the compound was classed as inactive.

Consider `O=C(Cl)OCCOCCOC(=O)Cl`, for which the compound was called inactive.

With `CCOC(=O)CC(=O)CCl`, the compound was called inactive.

As for `O=C(NC(=O)c1c(F)cccc1F)Nc1ccc(Cl)cc1`, the compound was called inactive.

With `C=CC(=O)NC(C)(C)CC(C)=O`, the result was inactive.

Regarding `OC[C@@H](O)[C@H]1O[C@@H]2O[C@H](C(Cl)(Cl)Cl)O[C@@H]2[C@H]1O`, the compound was called inactive.

As to `COP(=S)(OC)Oc1cc(Cl)c(I)cc1Cl`, the result was inactive.

Consider `CS(=O)(=O)c1ccc(C(=O)C2C(=O)CCCC2=O)c(Cl)c1COCC(F)(F)F`, for which the compound was classed as inactive.

As to `c1csc(-c2ccc(-c3cccs3)s2)c1`, the compound was classed as inactive.

Consider `COc1nn(C(=O)NS(=O)(=O)c2ccccc2OC(F)(F)F)c(=O)n1C`, for which the result was inactive.

Consider `CCC[CH2][Sn]([CH2]CCC)([CH2]CCC)[CH2]CCC`, for which the result was inactive.

In the case of `C=CCOC(F)(C(F)(F)F)C(F)(F)F`, the result was inactive.

As to `CC1(C)[C@H](/C=C2\CCSC2=O)[C@@H]1C(=O)OCc1coc(Cc2ccccc2)c1`, the outcome was inactive.

For the compound `O=C(O)c1cc(I)cc(I)c1I`, the result was inactive.

Turning to `O=[N+]([O-])c1ccccc1O`, the result was inactive.

As to `CCOP(=S)(OCC)Oc1ccc(Cl)cc1Cl`, the outcome was inactive.

(Values after PubChem BioAssay (EPA / NIEHS).)
